Results on 38 compounds are retold here after PubChem BioAssay (NCATS).

Records with an inconclusive call do not appear. Where a call stands in place of a potency, no number is given. Active and inactive are the calls of the source. Calls come from the whole dose curve; as a rule, active = well fitted curve in the direction sought with a large enough effect; inconclusive = small, poorly fitted or top-dose-only effect, or another doubt; inactive = no such curve, though single readings can be large; an effect the other way counts as inactive or inconclusive.

The first assay is described as follows: qHTS for Inhibitors of Ubiquitin-specific Protease USP2a Using CHOP2 as the Reporter: K633 Counterscreen (AID 652168). The settings on record: No-enzyme DiUb K48 IQF substrate fluorescence interference, kinetic; series mostly up to 57.5 µM. The gist of the method:
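Cell-free interference counterscreen without USP2a: compounds pinned into enzyme-free buffer (20 mM Tris pH 8, 2 mM beta-mercaptoethanol, 0.05% Chaps), then DiUb K48-4IQF substrate added (100 nM stock); fluorescence read kinetically, Ex 525/Em 598.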
On the technique in general: qHTS replaces the single test concentration by a dilution series.
With `Cc1cc(S(=O)(=O)Nc2cnccc2C(=O)Nc2nc(-c3ccccc3)cs2)c(C)o1`, the compound was called inactive.

`CCc1ccc(S(=O)(=O)Nc2cnccc2C(=O)Nc2nc(-c3ccccc3)cs2)cc1`: the call was inactive.

For `CCCOC1CCC(C(=O)Nc2ccc([S+](=O)([O-])Nc3nccs3)cc2)CC1` (stereo not given), the result was inactive.

Consider `O=C1CCCc2cc(S(=O)(=O)Nc3cnccc3C(=O)Nc3nc(-c4ccccc4)cs3)ccc2N1`, for which the result was inactive.

Turning to `Cc1ccc(S(=O)(=O)Nc2cnccc2C(=O)Nc2nc(-c3cc(Br)cs3)cs2)cc1`, the call was inactive.

For `Cc1ccc(S(=O)(=O)Nc2cnccc2C(=O)Nc2cccc3ccccc23)cc1`, the result was inactive.

For `O=C(Nc1nc(-c2ccccc2)cs1)c1ccncc1NS(=O)(=O)c1c(F)cc(F)cc1F`, the outcome was inactive.

With `O=C(Nc1nc(-c2ccc(F)cc2)cs1)c1ccncc1NS(=O)(=O)c1ccc(F)cc1`, the call was inactive.

Regarding `O=C(Nc1ccc(S(=O)(=O)Nc2ncc(-c3ccccc3)s2)cc1)c1ccc2ccccc2c1`, the outcome was inactive.

Turning to `Cc1ccc(S(=O)(=O)Nc2cnccc2C(=O)Nc2ccc3ccccc3c2)cc1`, the outcome was inactive.

For `Cc1ccc(S(=O)(=O)Nc2cnccc2C(=O)Nc2nc(-c3cnn(C)c3)cs2)cc1`, the compound was called inactive.

Turning to `Cc1ccc(S(=O)(=O)Nc2cnccc2C(=O)Nc2nc(-c3ccccc3Cl)cs2)cc1`, the compound was called inactive.

Consider `O=C(Nc1nc(-c2ccccc2)cs1)c1ccncc1NS(=O)(=O)c1ccc(-c2ccccc2)cc1`, for which the call was inactive.

With `N#Cc1ccccc1S(=O)(=O)Nc1cnccc1C(=O)Nc1nc(-c2ccccc2)cs1`, the result was inactive.

For the compound `Cc1ccc(S(=O)(=O)Nc2cnccc2C(=O)Nc2nc(-c3cccnc3)cs2)cc1`, the compound was classed as inactive.

With `Cc1ccc(S(=O)(=O)Nc2cnccc2C(=O)Nc2nc(-c3ccc(Oc4ccccc4)cc3)cs2)cc1`, the compound was classed as inactive.

As for `Cc1ccc(-c2csc(NC(=O)c3ccncc3NS(=O)(=O)c3ccc(C)cc3)n2)cc1`, the compound was called inactive.

A short description of the next assay: qHTS for Inhibitors of Ubiquitin-specific Protease USP2a Using CHOP2 as the Reporter: Cytotox Assay (AID 652170). Note: nearly all actives have a fitted effect of over 70% in size. Note: potency is the fitted concentration of half-maximal effect. To be noted: HCT116 viability, CellTiter-Glo luminescence, 72 h; series mostly up to 46.1 µM. In short, it runs like this: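 HCT116 human colon cancer cells, 600 per well in DMEM with 10% FBS, exposed to compounds for 72 hr at 37 deg C. ATP measured by CellTiter-Glo luminescence, normalized to DMSO cells and no-cell background.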
With `COC(=O)C1=CC[C@H](c2ccc(C)cc2)N(S(=O)(=O)c2ccc(C)cc2)[C@@H]1c1ccc(C(C)(C)C)cc1`, the Potency entry was “inactive”.

`Cc1ccc(S(=O)(=O)Nc2cnccc2C(=O)Nc2nc3ccccc3s2)cc1`: the Potency entry is “inactive”.

For the compound `CCCc1ccc(-c2csc(NC(=O)c3ccncc3NS(=O)(=O)c3ccc(C)cc3)n2)cc1`, the Potency was 20.9 µM (active).

For `Cc1ccc(NC(=O)c2cc(-c3ccc(C)c(C)c3)nc3ccccc23)cc1`, the Potency result was “inactive”.

With `O=C(Nc1ccc(C(=O)Nc2nccs2)cc1)c1ccc2ccccc2c1`, the Potency entry is “inactive”.

For `O=C(Nc1nc(-c2ccccc2)cs1)c1ccncc1NS(=O)(=O)c1ccccc1Cl`, the Potency result was “inactive”.

As to `COc1ccc(S(=O)(=O)Nc2cnccc2C(=O)Nc2nc(-c3ccccc3)cs2)cc1`, the Potency result is “inactive”.

Regarding `O=C(Nc1ccc(S(=O)(=O)Nc2nccs2)cc1)c1ccc(-c2ccccc2)cc1`, the Potency result was “inactive”.

In the case of `Cc1ccc(S(=O)(=O)Nc2cnccc2C(=O)Nc2nc(-c3ccc4c(c3)CCCC4)cs2)cc1`, the Potency was 20.9 µM (active).

Regarding `COc1ccc(C(=O)Nc2nc(-c3ccccc3)cs2)c(NS(=O)(=O)c2ccc(C)cc2)c1`, the Potency was 13.2 µM (active).

Take `O=S(=O)(Nc1nccs1)c1ccc(Nc2nc(-c3ccc(F)cc3)cs2)cc1`: the Potency entry was “inactive”.

On to `O=C(Nc1nc(-c2ccccc2)cs1)c1ccncc1NS(=O)(=O)c1ccc(C(F)(F)F)cc1`, for which the Potency result is “inactive”.

Turning to `Cc1ccccc1S(=O)(=O)Nc1cnccc1C(=O)Nc1nc(-c2ccccc2)cs1`, the Potency was 18.7 µM (active).

As to `Cc1ccc(-c2cc(C(=O)Nc3ccc(S(=O)(=O)O)cc3)c3ccccc3n2)cc1C`, the Potency result was “inactive”.

For the compound `O=S(=O)(Nc1nccs1)c1ccc(Nc2nc(-c3ccc(-c4ccccc4)cc3)cs2)cc1`, the Potency entry was “inactive”.

`O=C(Nc1nc(-c2ccccc2)cs1)c1ccncc1NS(=O)(=O)c1cccc(Cl)c1`: the Potency entry is “inactive”.

Turning to `Cc1ccc(-c2cc(C(=O)NC3CCCCC3)c3ccccc3n2)cc1C`, the Potency entry was “inactive”.

On to `O=C(Nc1nc(-c2ccc(F)cc2)cs1)c1ccncc1NS(=O)(=O)c1ccccc1Cl`, for which the Potency result was “inactive”.

Regarding `Cc1cc(S(=O)(=O)Nc2cnccc2C(=O)Nc2nc(-c3ccccc3)cs2)c(C)o1`, the Potency is 23.5 µM (active).

Consider `CCc1ccc(S(=O)(=O)Nc2cnccc2C(=O)Nc2nc(-c3ccccc3)cs2)cc1`, for which the Potency was 20.9 µM (active).

Consider `CCCOC1CCC(C(=O)Nc2ccc([S+](=O)([O-])Nc3nccs3)cc2)CC1` (stereo not given), for which the Potency entry is “inactive”.

For the compound `O=C1CCCc2cc(S(=O)(=O)Nc3cnccc3C(=O)Nc3nc(-c4ccccc4)cs3)ccc2N1`, the Potency entry is “inactive”.

Consider `O=C(Nc1nc(-c2ccccc2)cs1)c1ccncc1NS(=O)(=O)c1c(F)cc(F)cc1F`, for which the Potency entry was “inactive”.

As for `O=C(Nc1nc(-c2ccc(F)cc2)cs1)c1ccncc1NS(=O)(=O)c1ccc(F)cc1`, the Potency entry was “inactive”.

Regarding `O=C(Nc1ccc(S(=O)(=O)Nc2ncc(-c3ccccc3)s2)cc1)c1ccc2ccccc2c1`, the Potency result is “inactive”.

Consider `Cc1ccc(S(=O)(=O)Nc2cnccc2C(=O)Nc2nc(-c3cccc(Cl)c3)cs2)cc1`, for which the Potency was 23.5 µM (active).

Take `Cc1ccc(S(=O)(=O)Nc2cnccc2C(=O)Nc2nc(-c3cnn(C)c3)cs2)cc1`: the Potency result is “inactive”.

As for `N#Cc1ccccc1S(=O)(=O)Nc1cnccc1C(=O)Nc1nc(-c2ccccc2)cs1`, the Potency entry is “inactive”.

Regarding `Cc1ccc(S(=O)(=O)Nc2cnccc2C(=O)Nc2ccc(C#N)cc2)cc1`, the Potency entry was “inactive”.

As for `Cc1ccc(-c2cc(C(=O)Nc3ccc(Cl)cc3)c3ccccc3n2)cc1C`, the Potency result was “inactive”.

For `Cc1ccc(S(=O)(=O)Nc2cnccc2C(=O)Nc2nc(-c3cccnc3)cs2)cc1`, the Potency result is “inactive”.

As to `Cc1ccc(S(=O)(=O)Nc2cnccc2C(=O)Nc2nc(-c3ccc(Oc4ccccc4)cc3)cs2)cc1`, the Potency was 20.9 µM (active).

Turning to `Cc1ccc(-c2csc(NC(=O)c3ccncc3NS(=O)(=O)c3ccc(C)cc3)n2)cc1`, the Potency is 14.8 µM (active).
